GLP1R inv ag = GLP-1 receptor (human) inverse agonism; HEK293 GLP-1R CRE-luciferase, luminescence, 24 h; GLP-1R form is constitutively active; Potency, µM (series often up to 38.3 µM), without a hit: top-dose activity change, negative = inhibition, most hits filed as inhibitors; hit rate 1.6% among 410,000; AID 624417; note: % is set by controls: 0 for no effect and ±100 for the full control effect; nearly all actives have a fitted effect of over 55% in size
Target sequence (P43220 whole entry, looked up): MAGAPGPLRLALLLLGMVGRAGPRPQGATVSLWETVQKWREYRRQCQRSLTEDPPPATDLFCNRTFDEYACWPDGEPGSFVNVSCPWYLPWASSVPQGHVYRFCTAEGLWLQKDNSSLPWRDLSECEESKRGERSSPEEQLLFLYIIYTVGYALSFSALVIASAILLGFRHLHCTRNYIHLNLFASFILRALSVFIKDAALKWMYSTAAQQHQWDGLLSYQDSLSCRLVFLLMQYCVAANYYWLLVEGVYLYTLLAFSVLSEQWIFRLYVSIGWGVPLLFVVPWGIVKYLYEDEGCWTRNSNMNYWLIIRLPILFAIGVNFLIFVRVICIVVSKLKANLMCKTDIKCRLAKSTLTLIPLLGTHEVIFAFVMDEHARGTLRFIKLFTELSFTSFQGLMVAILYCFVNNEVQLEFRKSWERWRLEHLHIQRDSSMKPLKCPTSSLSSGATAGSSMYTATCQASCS
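Readout was luciferase luminescence, measured 12 min after detection reagent at room temperature. Beforehand, GLP-1R reporter HEK293 cells had sat 12 h, then received compounds for 24 hr at 37 deg C.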
GLP1R cytotox = cytotoxicity in counter-screen for GLP-1R inverse agonists; Potency, µM (top dose mostly 38.3 µM), for the others: at the highest dose activity change, negative = inhibition, actives largely listed as inhibitors; AID 624418; HEK293 cAMP-luciferase reporter cells, luminescence, 24 h; hit rate 0.13% among 410,000;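 note: loss of luciferase light is scored as toxicity; % is set by controls: 0 for no effect and ±100 for the full control effect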
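Luminescence readout: signal drop marks cytotoxicity. Plated cells grew 12 h at 37 °C, 5% CO2, received 23 nL compound for 24 h, then got luciferase reagent, read after 12 min at RT.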
BRCA1 expr act = BRCA1 expression activation. MCF7-BRCA1-FFLuc reporter, luminescence, 48 h; response scale: scaled: vehicle 0%, 10 µM genistein 100%. Potency, µM (titrated, usually from 46.1 µM), for the others: top-dose activation, actives largely listed as activators. hit rate 1.1% among 380,000. AID 624202; note: nearly all actives have a fitted effect of over 80% in size
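Reporter cells (MCF7, BRCA1 promoter-firefly luciferase) received library compounds across a concentration series for 48 h. End-point luminescence was measured and concentration-effect curves derived after normalization.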
GLP-1R agonist = GLP-1 receptor (human) agonism. HEK293 GLP-1R CRE-luciferase, luminescence, 4-6 h; cells express a hypersensitive GLP-1R form. Potency, µM (series often up to 45.6 µM), without a hit: at the highest dose activation, actives largely listed as activators. hit rate 0.007% among 380,000. AID 624172; note: % of control where 0% means no effect
Integrin act MD = integrin-mediated muscular dystrophy alleviation activation | alpha7betagal myoblasts, beta-gal FDG fluorescence, 48 h | Potency, µM (series often up to 38.3 µM), inactives show at the top dose activation, hits mostly activators | hit rate 0.064% among 350,000 | AID 624291;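 note: 100% = response of the positive control SU9516; nearly all actives have a fitted effect of over 60% in size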
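alpha7betagal+/- myoblasts (passage 13, 250/well) treated 48 h at 37C with compounds at 1:260 dilution of DMSO stock. Lysed, then beta-galactosidase activity read as FDG fluorescence (ex 480/em 540) after 30 min, with pre-read for autofluorescence.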
* marks the source's active call; other numbers are inactive results; ? = inconclusive; / = no result shown; [ ] = dose if it differs, or a comment. Most compounds without a hit are left out; they make up all but 2.7% or so of the library. Calls come from the whole dose curve; as a rule, active = well fitted curve in the direction sought with a large enough effect; inconclusive = small, poorly fitted or top-dose-only effect, or another doubt; inactive = no such curve, though single readings can be large; an effect the other way counts as inactive or inconclusive. Potency is the fitted concentration of half-maximal effect.

SMILES	GLP1R inv ag	GLP1R cytotox	BRCA1 expr act	GLP-1R agonist	Integrin act MD
CCOCCCNC(=O)C1CCN(c2nn3cc(-c4ccc(F)cc4)nc3s2)CC1	14%	2%	/	/	/
O=C1CN(c2ccccc2)C(=S)N1C(=O)c1ccccc1	6%	0%	7.1µM*	-1%	15%
O=C(c1ccccc1)C1OC1C(=O)c1ccccc1 (stereo not given)	?	-24%	-40%	-2%	-34%
O=C(CCc1ccccc1)Nc1cccnc1Cl	22%	-18%	75%	14%	0%
Cc1nn(C)c(C)c1CNC(=O)Nc1cccc(Cl)c1	-4%	1%	4µM*	2%	-11%
COc1ccc(OC)c(/C=C2\Cc3ccccc3C2=O)c1	/	/	0%	/	/
CC1CC(C)(C)CC2(C1)NC(=S)N(c1ccccc1)N2 (stereo not given)	3.5µM*	-18%	-38%	0%	?
COc1ccc(Br)cc1C(C[N+](=O)[O-])c1c(N)n(C)c(=O)n(C)c1=O (stereo not given)	?	10µM*	-87%	-2%	-60%
OC(c1ccc(F)cc1)c1nc(-c2cnc3ccccc3c2)cs1 (stereo not given)	?	-3%	11µM*	?	/
CCOc1cc(CNC(=O)NC2COc3ccccc3C2)cc(OCC)c1OCC (stereo not given)	-3%	-2%	/	/	/
CC1=Nc2ccccc2/C1=C/c1ccc(N(C)C)cc1	/	/	-39%	/	/
N/C(Cc1cccs1)=N\OC(=O)COc1ccc(Br)cc1Cl	-6%	-6%	?	?	20%
Cn1cc(/C=C/c2ccnc3ccccc23)c2ccccc21	/	/	0%	/	/
CCn1cc(C(=O)NCc2ccccc2)c(=O)c2cc(S(=O)(=O)N3CCCCCC3)ccc21	-9%	-8%	-12%	0%	/
COc1ccccc1N1CCN(C(=O)CSc2nc3ccccc3nc2Cc2ccccc2)CC1	11µM*	-15%	-52%	2%	/
COc1cccc(C(=O)Oc2c(Br)cc(Br)cc2/C=N/NC(=O)c2cc(C)[nH]n2)c1	6.3µM*	-1%	-74%	0%	6%
Cc1cc(C)n2nc(CNC(=O)c3cccc(N(C)C)c3)nc2n1	86%	-23%	/	/	/
CC(C)Oc1ccc(C(=O)N2CCC(c3nc4ccccc4o3)CC2)cc1	-12%	-14%	/	/	/
O=C(O)CC1c2ccccc2CCN1C(=O)Nc1cc(Cl)ccc1Cl (stereo not given)	5%	-2%	/	/	/
COc1ccccc1OCc1cc(-c2ccccc2)no1	1%	-2%	2.8µM*	-3%	11%
Cc1cc(C)c(NC(=O)Cc2ccc(-n3c(C)nc4cccnc43)cc2)c(C)c1	-4%	2%	/	/	/
Cc1ccc(CNC(=O)c2cc3sccc3n2Cc2ccc(F)cc2)cc1	-11%	3%	13%	-7%	/
Cc1cc(Nc2ccc3c(c2)OCCO3)c2cccc(C)c2n1	?	8.9µM*	-10%	4%	-12%
O=S(=O)(NCC(c1ccco1)N1CCCCC1)c1cccc(C(F)(F)F)c1 (stereo not given)	11µM*	-1%	-24%	3%	12%
CC(C)(C)C(=O)OCOC(=O)C1N2C(=O)CC2S(=O)(=O)C1(C)C (stereo not given)	/	/	/	-6%	/
SMILES	GLP1R inv ag	GLP1R cytotox	BRCA1 expr act	GLP-1R agonist	Integrin act MD
COc1cccc(OCc2cc(C(=O)N(C)Cc3nc4ccccc4[nH]3)no2)c1	?	1%	86%	10%	19%
CCN(c1ccc(NS(=O)(=O)c2cc(Cl)ccc2Cl)cc1)C(C)C	11µM*	10%	-53%	-1%	-27%
Clc1ccc(-c2nnc(CCc3ccccc3)o2)c(Cl)c1	0%	-18%	11µM*	22%	6%
CCC(=O)C1CCCN(C(=O)CCc2nnc(-c3ccc4c(c3)OCO4)o2)C1 (stereo not given)	-4%	-11%	79%	0%	4%
CS(=O)c1ccccc1-c1nc(-c2ccc(Cl)cc2)no1 (stereo not given)	4%[7.66 µM]	8%[7.66 µM]	11µM*	13%	?
COc1cc(NC(=S)Nc2ccc3c(c2)OCCO3)cc(OC)c1OC	10%	15%	58%	0%	-5%
O=C(Nc1ccc(NC(=O)c2ccco2)cc1)c1ccco1	20%	-7%	10µM*	-3%	-14%
O=c1[nH]c2c(s1)C(c1ccccc1)C1C3CCC(C3)C1S2 (stereo not given)	6.3µM*	41%	-34%	0%	-2%
COc1ccc(C2C(=O)N(C3CCCCCC3)CC(=O)N2CCc2ccc(OC)c(OC)c2)cc1 (stereo not given)	9%	-9%	/	/	/
O=C(Cn1ncc2c3ccccc3n(Cc3ccccc3)c2c1=O)N1CCCCCC1	-17%	-15%	/	/	/
Cc1cc(C)c(OCC(=O)N(Cc2cccc(F)c2)Cc2ccco2)c(C)c1	?	-3%	/	/	/
Cc1cccc(-n2ccnc2SCC(=O)Nc2cccc3ccccc23)c1	?	0%	0%	4%	/
COc1ccc2[nH]c3c(NCCC4=CCCCC4)ncnc3c2c1	5µM*	?	0%	7%	-48%
CCn1nnc2sc3c(c2c1=O)CCC(C)C3 (stereo not given)	89%	-8%	13µM*	20%	-21%
Cc1ccc(F)cc1NC(=O)N1CCN(C2c3ccccc3-c3ccccc32)CC1	13µM*	3%	-37%	2%	-40%
Cc1[nH]c2ccccc2c1SCCNC(=O)c1ccc(Br)o1	11µM*	-21%	-50%	3%	30%
CCOc1ccc(C2c3c(-c4ccc(C)cc4)n[nH]c3C(=O)N2c2ccc(Cl)cc2)cc1 (stereo not given)	10µM*	?	-75%	-9%	/
CCOC(=O)N1CCN(Cc2ccc(O)c3ncccc23)CC1	5µM*	-39%	-31%	9%	-49%
O=C(Nc1cc(F)ccc1F)C1CCN(c2nc3ccccc3n3cccc23)CC1	8%	-2%	/	/	/
Cc1cccc(COc2ccc(/C=N/NC(=O)c3nnn(-c4nonc4N)c3CN3CCCCC3)cc2)c1	15%	1%	57%	1%	-3%
COc1ccc(CCNC(=O)CSCc2nc(-c3ccc(OC)c(OC)c3)oc2C)cc1OC	24%	5%	/	/	/
COc1cccc(NC(=O)N2CCc3ccccc3C2)c1	-17%	6%	11µM*	0%	-17%
COc1ccc(C(=O)NC2CC2)cc1OC1CCN(Cc2ccc(F)cc2Cl)CC1	10µM*	?	-42%	-5%	-8%
COc1ccc(NC(=O)COc2ccc(S(=O)(=O)NC3CCCCC3)cc2)c(OC)c1	7%	1%	/	/	/
Cc1c2cc(O)c(=O)cc-2oc2cc(O)c(O)cc12	0%	?	-18%	-4%	-56%
COc1cc2c(N3CCN(C(=O)Nc4ccc(OC(C)C)cc4)CC3)ncnc2cc1OCCCN1CCCCC1	/	/	/	15%	/
CC(C)(C)c1ccc(C(=O)N2CCC(=O)N([C@H](COCc3ccccc3)Cc3ccccc3)CC2)cc1	10µM*	?	-35%	-4%	/
CCOC(=O)c1ccc(NC(=O)C2CCCN(c3ccc(Sc4ccc(C)cc4)nn3)C2)cc1 (stereo not given)	-12%	12%	16%	0%	/
CCNc1nc(NC(C)(C)C)nc(SC(C(C)=O)C(C)=O)n1	8.9µM*	-10%	-81%	-5%	-2%
